Source: PubChem BioAssay (EPA / NIEHS)
Inconclusive results are not listed. Activity calls are given as the source filed them. The calls were made as follows: active = hit-call score of the fitted dose curve at least 0.9, where 1 is the maximum; inconclusive = response in the unintended direction; inactive = score below 0.9.

What was measured:
[1] = biological target: rat Neurokinin-3 Receptor (NK3), Tacr3 (gene 24808) (UniProt P16177); assay: NVS_GPCR_rNK3: NovaScreen (NVS) G Protein-Coupled Receptor Assay for rat Neurokinin-3 Receptor (NK3) (AID 2283310)
Sequence of rat Neurokinin-3 Receptor (NK3), Tacr3 (gene 24808) (P16177 whole entry, looked up): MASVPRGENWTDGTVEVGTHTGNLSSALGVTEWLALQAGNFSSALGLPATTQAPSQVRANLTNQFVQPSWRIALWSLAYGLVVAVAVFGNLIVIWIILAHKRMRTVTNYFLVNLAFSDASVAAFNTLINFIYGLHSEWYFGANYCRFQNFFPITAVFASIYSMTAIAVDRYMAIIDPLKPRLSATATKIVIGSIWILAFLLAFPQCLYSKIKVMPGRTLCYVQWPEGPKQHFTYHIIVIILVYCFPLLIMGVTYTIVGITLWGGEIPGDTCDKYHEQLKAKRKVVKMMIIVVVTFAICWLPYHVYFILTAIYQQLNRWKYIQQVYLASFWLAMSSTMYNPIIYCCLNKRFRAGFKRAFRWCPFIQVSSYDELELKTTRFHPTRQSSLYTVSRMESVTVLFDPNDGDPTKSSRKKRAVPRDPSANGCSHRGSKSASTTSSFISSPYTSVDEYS
Outline: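 Rat cortical membranes; radioligand binding with filtration and scintillation counting, 2 h after dosing. Primary screen in duplicate at 25 uM, then concentration-response up to 50 uM; loss of binding signal relative to DMSO.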

[2] = biological target: Voltage-dependent N-type calcium channel subunit alpha-1B (Rattus norvegicus) (UniProt Q02294); assay: NVS_IC_rCaChN: NovaScreen (NVS) Ion Channel Assay for rat Calcium Channel, Type N (CaChN) (AID 2283317)
[3] = biological target: rat Neurokinin-1 Receptor (NK1), Tacr1 (gene 24807) (UniProt P14600); assay: NVS_GPCR_rNK1: NovaScreen (NVS) G Protein-Coupled Receptor Assay for rat Neurokinin-1 Receptor (NK1) (AID 2283309)
Sequence of rat Neurokinin-1 Receptor (NK1), Tacr1 (gene 24807) (P14600 whole entry, looked up): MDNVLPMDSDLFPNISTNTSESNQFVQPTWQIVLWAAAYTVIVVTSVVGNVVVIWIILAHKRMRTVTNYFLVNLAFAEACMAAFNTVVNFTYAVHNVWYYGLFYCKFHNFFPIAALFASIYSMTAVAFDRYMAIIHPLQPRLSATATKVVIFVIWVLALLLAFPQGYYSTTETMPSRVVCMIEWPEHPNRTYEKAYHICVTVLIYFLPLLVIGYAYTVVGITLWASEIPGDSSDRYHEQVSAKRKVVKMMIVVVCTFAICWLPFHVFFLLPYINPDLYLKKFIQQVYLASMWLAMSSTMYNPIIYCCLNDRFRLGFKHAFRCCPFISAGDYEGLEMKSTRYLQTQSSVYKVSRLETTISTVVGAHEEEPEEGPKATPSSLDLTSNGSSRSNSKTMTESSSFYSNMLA
Outline: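 Rat submaxillary gland membranes; radioligand displacement read by filter-based scintillation counting after 1 h. Primary screen in duplicate at 25 uM; actives retested in concentration series; loss of binding fitted versus DMSO.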

[4] = biological target: rat Opioid Receptor, Non-selective Sodium (Na+) Binding, Oprm1 (gene 25601) (UniProt P33535); assay: NVS_GPCR_rOpiate_NonSelectiveNa: NovaScreen (NVS) G Protein-Coupled Receptor Assay for rat Opioid Receptor, Non-selective Sodium (Na+) Binding (AID 2283311)
Sequence of rat Opioid Receptor, Non-selective Sodium (Na+) Binding, Oprm1 (gene 25601) (P33535 whole entry, looked up): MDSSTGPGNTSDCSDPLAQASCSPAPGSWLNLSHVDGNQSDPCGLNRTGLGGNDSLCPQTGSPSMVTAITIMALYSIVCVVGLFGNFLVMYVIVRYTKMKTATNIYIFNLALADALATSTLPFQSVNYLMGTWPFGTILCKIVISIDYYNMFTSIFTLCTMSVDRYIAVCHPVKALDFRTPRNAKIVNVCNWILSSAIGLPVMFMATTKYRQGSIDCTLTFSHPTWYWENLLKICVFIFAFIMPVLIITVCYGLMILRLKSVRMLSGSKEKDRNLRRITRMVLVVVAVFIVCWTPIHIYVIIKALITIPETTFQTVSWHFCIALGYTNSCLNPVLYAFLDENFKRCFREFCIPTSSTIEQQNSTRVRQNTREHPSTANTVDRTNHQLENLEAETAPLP
Outline: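 Rat forebrain membranes, radioligand displacement with filter scintillation counting, 1.5 h incubation. Screened in duplicate at 25 µM; hits then run in concentration-response up to 50 µM; loss of binding fitted versus DMSO.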

[5] = biological target: guinea pig Serotonin, 5-Hydroxytryptamine Receptor 4 (5HT4), HTR4 (gene 100135548) (UniProt O70528); assay: NVS_GPCR_g5HT4: NovaScreen (NVS) G Protein-Coupled Receptor Assay for guinea pig Serotonin, 5-Hydroxytryptamine Receptor 4 (5HT4) (AID 2283294)
Sequence of guinea pig Serotonin, 5-Hydroxytryptamine Receptor 4 (5HT4), HTR4 (gene 100135548) (O70528 whole entry, looked up): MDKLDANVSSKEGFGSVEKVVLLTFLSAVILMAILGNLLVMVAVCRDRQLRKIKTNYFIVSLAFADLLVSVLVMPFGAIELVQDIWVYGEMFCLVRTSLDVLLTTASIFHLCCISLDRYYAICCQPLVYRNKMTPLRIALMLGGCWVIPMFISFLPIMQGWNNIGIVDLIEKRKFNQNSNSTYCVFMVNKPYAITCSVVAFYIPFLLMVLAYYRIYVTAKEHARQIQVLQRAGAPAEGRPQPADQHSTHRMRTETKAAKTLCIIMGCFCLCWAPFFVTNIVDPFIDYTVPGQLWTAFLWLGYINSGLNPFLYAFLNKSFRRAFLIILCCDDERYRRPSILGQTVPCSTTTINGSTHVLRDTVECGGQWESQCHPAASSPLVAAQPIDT
Outline: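 Guinea pig striatal membranes; radioligand competitive displacement, filtration and scintillation counting after 1 h. Primary screen in duplicate at 25 uM; actives then tested in concentration series; loss of binding signal fitted relative to DMSO.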

[6] = test system: rat Adrenergic, Alpha 1B Receptor (Adra1B), gene 24173; assay: NVS_GPCR_rAdra1B: NovaScreen (NVS) G Protein-Coupled Receptor Assay for rat Adrenergic, Alpha 1B Receptor (Adra1B) (AID 2283297)
Outline: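 Rat liver membranes, radioligand displacement with filter-based scintillation detection, 1 h incubation. Primary screen in duplicate at 25 uM; actives retested in concentration series; activity relative to DMSO.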

[7] = biological target: rat Opioid Receptor, Non-selective Binding, Oprm1 (gene 25601) (UniProt P33535); assay: NVS_GPCR_rOpiate_NonSelective: NovaScreen (NVS) G Protein-Coupled Receptor Assay for rat Opioid Receptor, Non-selective Binding (AID 2283318)
Sequence of rat Opioid Receptor, Non-selective Binding, Oprm1 (gene 25601) (P33535 whole entry, looked up): as the sequence (P33535 whole entry, looked up) above
Outline: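 Rat forebrain membranes, cell-free radioligand binding with filter-based scintillation counting, read 1.5 h after dosing. Primary screen in duplicate at 25 uM; actives retested in concentration series. Loss of signal versus DMSO baseline scored.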

[8] = biological target: rat Adrenergic Receptor, Beta (Adrb), Non-selective Binding, Adrb1 (gene 24925) (UniProt P18090); assay: NVS_GPCR_rAdrb_NonSelective: NovaScreen (NVS) G Protein-Coupled Receptor Assay for rat Adrenergic Receptor, Beta (Adrb), Non-selective Binding (AID 2283298)
Sequence of rat Adrenergic Receptor, Beta (Adrb), Non-selective Binding, Adrb1 (gene 24925) (P18090 whole entry, looked up): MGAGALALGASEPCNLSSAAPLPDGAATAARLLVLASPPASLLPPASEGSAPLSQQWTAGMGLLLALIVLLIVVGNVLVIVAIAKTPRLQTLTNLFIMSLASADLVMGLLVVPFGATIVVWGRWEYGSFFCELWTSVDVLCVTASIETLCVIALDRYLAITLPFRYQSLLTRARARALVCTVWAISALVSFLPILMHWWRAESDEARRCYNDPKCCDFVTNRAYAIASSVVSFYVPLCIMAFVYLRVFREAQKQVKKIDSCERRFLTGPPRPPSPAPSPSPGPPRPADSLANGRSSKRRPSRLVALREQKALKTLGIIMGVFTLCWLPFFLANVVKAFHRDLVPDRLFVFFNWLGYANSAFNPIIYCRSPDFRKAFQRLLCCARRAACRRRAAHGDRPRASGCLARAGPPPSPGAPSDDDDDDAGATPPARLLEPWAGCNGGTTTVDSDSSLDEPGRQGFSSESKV
Outline: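 Non-selective beta-adrenergic radioligand binding in rat cortical membranes, 1 h incubation, filter-based scintillation read-out. Primary screen 25 uM in duplicate; hits retested in concentration-response up to 50 uM, DMSO baseline.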

[9] = NVS_IC_rCaDHPRCh_L: NovaScreen (NVS) Ion Channel Assay for rat Calcium Channel, Type L, Dihydropyridine Site (CaDHPRCh_L) (AID 2283320)
Outline: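 Radioligand binding to dihydropyridine site on rat cortical membranes, filter-based scintillation counting, 1 h after dosing. Screened in duplicate at 25 uM; actives rerun in concentration-response up to 50 uM. Loss of signal versus DMSO baseline.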

[10] = biological target: rat Corticotropin Releasing Factor Receptor (CRF), Crhr1 (gene 58959) (UniProt P35353); assay: NVS_GPCR_rCRF: NovaScreen (NVS) G Protein-Coupled Receptor Assay for rat Corticotropin Releasing Factor Receptor (CRF) (AID 2283300)
Outline: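 Rat cortical membranes used as receptor source in a radioligand competitive displacement binding assay; scintillation read 2 h after dosing. Primary screen run in duplicate at 25 uM; loss of signal versus DMSO baseline indicates binding.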

[11] = biological target: rat Somatostatin Receptor (SST), Sstr1 (gene 25033) (UniProt P28646); assay: NVS_GPCR_rSST: NovaScreen (NVS) G Protein-Coupled Receptor Assay for rat Somatostatin Receptor (SST) (AID 2283314)
Sequence of rat Somatostatin Receptor (SST), Sstr1 (gene 25033) (P28646 whole entry, looked up): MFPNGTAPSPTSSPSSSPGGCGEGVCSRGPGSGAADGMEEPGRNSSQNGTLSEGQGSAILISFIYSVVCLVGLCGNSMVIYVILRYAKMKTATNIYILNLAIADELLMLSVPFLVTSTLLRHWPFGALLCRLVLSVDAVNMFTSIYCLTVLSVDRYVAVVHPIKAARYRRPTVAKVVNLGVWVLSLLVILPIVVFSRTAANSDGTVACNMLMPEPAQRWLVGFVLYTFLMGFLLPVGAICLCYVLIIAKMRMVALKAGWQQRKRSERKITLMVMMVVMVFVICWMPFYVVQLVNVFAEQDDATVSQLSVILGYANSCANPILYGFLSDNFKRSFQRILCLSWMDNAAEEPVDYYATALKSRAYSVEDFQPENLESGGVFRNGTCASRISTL
Outline: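 Rat forebrain membranes; radioligand displacement read by filter-based scintillation counting 1 h after dosing. Primary screen in duplicate at 25 uM. Actives (e.g., 30% inhibition) were rerun as concentration-response to 50 uM max and fitted against DMSO.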

[12] = biological target: Metabotropic glutamate receptor 1 (Rattus norvegicus) (UniProt P23385); assay: NVS_GPCR_rmMGluR1: NovaScreen (NVS) G Protein-Coupled Receptor Assay for rat Glutamate Metabotropic Receptor 1 (MGluR1) (AID 2283305)
Sequence of Metabotropic glutamate receptor 1 (Rattus norvegicus) (P23385 whole entry, looked up): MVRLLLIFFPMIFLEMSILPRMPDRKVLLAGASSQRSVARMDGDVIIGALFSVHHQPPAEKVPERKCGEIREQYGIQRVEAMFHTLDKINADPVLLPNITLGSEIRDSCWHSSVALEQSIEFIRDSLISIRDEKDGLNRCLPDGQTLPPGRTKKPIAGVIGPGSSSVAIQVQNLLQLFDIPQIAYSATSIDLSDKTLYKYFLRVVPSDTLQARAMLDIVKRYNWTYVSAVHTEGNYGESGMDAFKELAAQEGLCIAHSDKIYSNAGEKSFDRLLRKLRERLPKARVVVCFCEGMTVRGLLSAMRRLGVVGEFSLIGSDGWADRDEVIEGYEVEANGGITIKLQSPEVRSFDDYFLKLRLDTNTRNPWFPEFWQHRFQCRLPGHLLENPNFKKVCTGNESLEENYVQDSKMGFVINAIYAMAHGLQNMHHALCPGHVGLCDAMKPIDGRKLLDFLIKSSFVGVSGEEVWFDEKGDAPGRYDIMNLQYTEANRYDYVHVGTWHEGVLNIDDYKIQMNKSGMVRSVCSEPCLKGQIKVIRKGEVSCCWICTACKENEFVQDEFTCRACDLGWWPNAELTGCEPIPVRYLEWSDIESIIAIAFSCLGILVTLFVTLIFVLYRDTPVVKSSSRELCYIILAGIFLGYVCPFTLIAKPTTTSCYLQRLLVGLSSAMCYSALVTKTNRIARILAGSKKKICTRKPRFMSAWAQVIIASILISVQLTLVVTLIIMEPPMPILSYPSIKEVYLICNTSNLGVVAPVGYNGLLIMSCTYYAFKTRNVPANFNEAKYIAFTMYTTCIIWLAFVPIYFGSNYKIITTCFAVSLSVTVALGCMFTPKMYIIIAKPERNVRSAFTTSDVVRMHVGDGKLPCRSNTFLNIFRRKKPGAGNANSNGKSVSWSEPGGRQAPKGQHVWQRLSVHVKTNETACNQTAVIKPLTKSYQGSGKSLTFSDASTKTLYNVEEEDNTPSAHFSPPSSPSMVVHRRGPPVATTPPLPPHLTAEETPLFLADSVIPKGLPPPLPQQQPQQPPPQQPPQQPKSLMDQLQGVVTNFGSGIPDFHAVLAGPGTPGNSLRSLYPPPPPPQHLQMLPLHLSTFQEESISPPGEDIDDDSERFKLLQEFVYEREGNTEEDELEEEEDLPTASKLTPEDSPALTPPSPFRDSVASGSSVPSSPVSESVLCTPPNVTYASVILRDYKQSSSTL
Outline: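 Rat cerebellum membrane preparation, radioligand displacement binding read by filter-based scintillation counting 1 hour after dosing. Initial duplicate single-point screen at 25 uM, then concentration-response up to 50 uM; loss of signal versus DMSO baseline scored.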

[13] = biological target: rat Gamma-Aminobutyric Acid Type B Receptor (GABBR), Gabbr1 (gene 81657) (UniProt Q9Z0U4); assay: NVS_GPCR_rGABBR: NovaScreen (NVS) G Protein-Coupled Receptor Assay for rat Gamma-Aminobutyric Acid Type B Receptor (GABBR) (AID 2283301)
Outline: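 Radioligand displacement on rat cortical membranes, 1 h, filter-based scintillation counting. Primary screen at 25 uM in duplicate; compounds passing threshold re-tested in concentration-response up to 50 uM; loss of binding fitted against DMSO.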

[14] = biological target: rat Histamine Receptor (H3), Hrh3 (gene 85268) (UniProt Q9QYN8); assay: NVS_GPCR_rH3: NovaScreen (NVS) G Protein-Coupled Receptor Assay for rat Histamine Receptor (H3) (AID 2283303)
Outline: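 Rat forebrain membranes incubated 1 h with compound; radioligand displacement measured by filter-based scintillation counting. Single-concentration duplicates at 25 µM, then concentration-response up to 50 µM, relative to DMSO.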

[15] = biological target: Adra2b (gene 24174) (UniProt P19328); assay: NVS_GPCR_rmAdra2B: NovaScreen (NVS) G Protein-Coupled Receptor Assay for hybird cells Adrenergic, Alpha 2B Receptor (Adra2B) (AID 2283306)
Sequence of Adra2b (gene 24174) (P19328 whole entry, looked up): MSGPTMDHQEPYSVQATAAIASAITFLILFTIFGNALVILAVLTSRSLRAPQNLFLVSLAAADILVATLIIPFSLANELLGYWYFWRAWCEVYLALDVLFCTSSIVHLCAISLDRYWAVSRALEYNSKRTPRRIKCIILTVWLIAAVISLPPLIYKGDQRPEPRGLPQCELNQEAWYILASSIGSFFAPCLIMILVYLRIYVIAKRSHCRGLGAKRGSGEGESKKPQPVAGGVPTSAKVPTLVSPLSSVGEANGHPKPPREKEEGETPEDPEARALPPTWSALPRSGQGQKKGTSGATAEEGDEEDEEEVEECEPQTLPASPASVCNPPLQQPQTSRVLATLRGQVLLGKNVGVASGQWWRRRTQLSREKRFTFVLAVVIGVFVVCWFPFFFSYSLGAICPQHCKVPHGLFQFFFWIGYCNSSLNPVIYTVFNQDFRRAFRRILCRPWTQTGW
Outline: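 Radioligand filter-binding assay on membrane proteins from neuroglioma/blastoma hybrid cells (rodent), 1 h after dosing; scintillation counting, loss of signal vs DMSO. Primary screen in duplicate at 25 uM, actives then run in concentration series.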

[16] = biological target: human Neonicotinoid receptor (NNR), CHRNA2 (gene 1135) (UniProt Q15822); assay: NVS_LGIC_hNNR_NBungSens: NovaScreen (NVS) Ligand-Gated Ion Channel Assay for human Neonicotinoid receptor (NNR) (AID 2283313)
Outline: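 Radioligand displacement on human neuroblastoma membranes, 2 h, filter-based scintillation counting. Primary screen in duplicate at 25 uM; chemicals passing threshold (e.g. 30% inhibition) run singleton concentration-response to 50 uM; loss of binding fitted versus DMSO.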

[17] = biological target: rat Neonicotinoid receptor (NNR), Chrna7 (gene 25302) (UniProt Q05941); assay: NVS_LGIC_rNNR_BungSens: NovaScreen (NVS) Ligand-Gated Ion Channel Assay for rat Neonicotinoid receptor (NNR) (AID 2283315)
Sequence of rat Neonicotinoid receptor (NNR), Chrna7 (gene 25302) (Q05941 whole entry, looked up): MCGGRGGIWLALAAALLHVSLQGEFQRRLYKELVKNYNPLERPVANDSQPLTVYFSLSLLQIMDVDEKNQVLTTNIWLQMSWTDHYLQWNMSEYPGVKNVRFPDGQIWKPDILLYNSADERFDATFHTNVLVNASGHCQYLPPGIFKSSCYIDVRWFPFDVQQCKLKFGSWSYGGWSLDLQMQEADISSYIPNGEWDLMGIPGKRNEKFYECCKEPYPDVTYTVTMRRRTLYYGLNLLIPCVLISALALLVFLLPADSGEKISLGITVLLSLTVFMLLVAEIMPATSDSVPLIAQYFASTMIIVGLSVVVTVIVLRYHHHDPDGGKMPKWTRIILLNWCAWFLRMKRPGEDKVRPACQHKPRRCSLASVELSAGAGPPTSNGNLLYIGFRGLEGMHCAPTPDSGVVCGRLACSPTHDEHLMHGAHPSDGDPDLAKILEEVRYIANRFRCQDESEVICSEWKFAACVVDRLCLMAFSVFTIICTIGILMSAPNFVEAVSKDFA
Outline: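 Radioligand displacement binding on rat cortical membranes, 2.5 h incubation, filtration and scintillation counting. Loss of specific binding fitted relative to DMSO.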

[18] = test system: NCBI gene 24521; assay: NVS_IC_rKATPCh: NovaScreen (NVS) Ion Channel Assay for rat Potassium Channel, ATP-Sensitive (KATPCh) (AID 2283319)
Outline: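 Rat cortical membranes; radioligand binding at ATP-sensitive K channel site, filter-based scintillation counting 2 h after dosing. Single-point duplicate screen at 25 uM, hits rerun in concentration-response up to 50 uM; loss of signal versus DMSO.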

[19] = test system: NCBI gene 257648; assay: NVS_IC_rCaChN: NovaScreen (NVS) Ion Channel Assay for Calcium Channel, Type N (CaChN) (AID 2283317)
[20] = biological target: rat Vasopressin 1 Receptor (V1), Avpr1a (gene 25107) (UniProt P30560); assay: NVS_GPCR_rV1: NovaScreen (NVS) G Protein-Coupled Receptor Assay for rat Vasopressin 1 Receptor (V1) (AID 2283316)
Outline: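 Radioligand binding on rat liver membranes, 1.5 h incubation, filter-based scintillation counting. Single 25 uM screen in duplicate; chemicals meeting threshold (e.g. 30% inhibition) run in concentration-response up to 50 uM.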

SMILES: CCCCCCCCCc1ccc(O)cc1
- outcome [1]: inactive
- outcome [2]: inactive

SMILES: Cc1cc2c3c(c1)C(c1ccccc1)=N[C@@H](NC(=O)c1ccncc1)C(=O)N3CC2
- outcome [3]: inactive
- AC50 [1]: 0.073 µM (active)
- outcome [4]: inactive

SMILES: CC1=C2C[C@H]3[C@@H](CC=C4C[C@@H](O)CC[C@@]43C)[C@@H]2CC[C@]12O[C@@H]1C[C@H](C)CN[C@H]1[C@H]2C
- outcome [5]: inactive
- outcome [6]: inactive
- outcome [7]: inactive

SMILES: Cc1cc(-c2ccc(N)c(C)c2)ccc1N
- outcome [8]: inactive

SMILES: Nc1ccc(-c2ccc(N)cc2)cc1
- outcome [6]: inactive

SMILES: CC(C)(c1ccccc1)c1ccc(O)cc1
- AC50 [5]: 23.7 µM (active)
- outcome [4]: inactive
- AC50 [9]: 25 µM (active)

SMILES: CC(c1ccc(O)cc1)(c1ccc(O)cc1)c1ccc(O)cc1
- outcome [10]: inactive

SMILES: C[C@]12CCC(=O)C=C1CC[C@@H]1[C@@H]2CC[C@]2(C)C(=O)CC[C@@H]12
- outcome [4]: inactive
- AC50 [11]: 17.6 µM (active)
- outcome [7]: inactive

SMILES: Oc1ccc(C(c2ccc(O)cc2)(C(F)(F)F)C(F)(F)F)cc1
- AC50 [5]: 11.7 µM (active)
- AC50 [6]: 41.2 µM (active)
- AC50 [4]: 25 µM (active)

SMILES: CCC(=O)O[C@H]1CC[C@H]2[C@@H]3CCC4=CC(=O)CC[C@]4(C)[C@H]3CC[C@]12C
- outcome [12]: inactive
- outcome [1]: inactive
- outcome [2]: inactive

SMILES: O=C(NC(=O)c1c(F)cccc1F)Nc1cc(Cl)c(OC(F)(F)C(F)F)c(Cl)c1
- outcome [4]: inactive

SMILES: O=C(N[C@H]1CN2CCC1CC2)c1cc2ccoc2cn1
- AC50 [5]: 16.4 µM (active)
- AC50 [6]: 11 µM (active)
- outcome [8]: inactive
- outcome [13]: inactive
- AC50 [14]: 1.75 µM (active)
- AC50 [15]: 16.4 µM (active)
- AC50 [16]: 17.7 µM (active)
- AC50 [17]: 0.0114 µM (active)
- outcome [2]: inactive

SMILES: COc1ccc(O)c(C(C)(C)C)c1
- AC50 [5]: 18.8 µM (active)

SMILES: Cc1cc(O)ccc1Cl
- outcome [18]: inactive

SMILES: CCCCCCCCCC[N+](C)(C)CCCCCCCCCC
- AC50 [5]: 21.9 µM (active)
- AC50 [12]: 17.6 µM (active)
- outcome [15]: inactive
- outcome [3]: inactive
- outcome [1]: inactive
- outcome [4]: inactive
- outcome [11]: inactive
- AC50 [19]: 41.7 µM (active)
- AC50 [9]: 10.2 µM (active)

SMILES: ClC1=C(Cl)[C@]2(Cl)[C@@H]3[C@@H]4C[C@@H]([C@H]5O[C@@H]45)[C@@H]3[C@@]1(Cl)C2(Cl)Cl
- AC50 [11]: 10.6 µM (active)

SMILES: ClC1=C(Cl)[C@]2(Cl)[C@@H]3[C@H]4C[C@H]([C@@H]5O[C@H]45)[C@@H]3[C@@]1(Cl)C2(Cl)Cl
- AC50 [11]: 9.78 µM (active)
- outcome [2]: inactive

SMILES: Clc1ccc(C(c2ccccc2Cl)C(Cl)(Cl)Cl)cc1 (configuration not stated)
- outcome [2]: inactive

SMILES: CN(C)CCO
- AC50 [9]: 25 µM (active)

SMILES: CCOP(=S)(OCC)SCSC(C)(C)C
- outcome [17]: inactive

SMILES: CCC(C)(CC)c1cc(NC(=O)c2c(OC)cccc2OC)on1
- outcome [1]: inactive
- AC50 [20]: 2.57 µM (active)
- outcome [9]: inactive

SMILES: CCC(C)(c1ccc(O)cc1)c1ccc(O)cc1
- AC50 [5]: 16.5 µM (active)
- AC50 [4]: 25 µM (active)
- AC50 [7]: 15.6 µM (active)

SMILES: CCSC(=O)N(CC)C1CCCCC1
- AC50 [3]: 40.1 µM (active)
